# The supplement of paper PMC8728848
# The sample as a whole holds a higher share of the strongest signals than the screen did.
# B1: Blon2468mut (Bifidobacterium longum) (protein)
# chain: MTFIKQMMPRYVASMTAGIVAAAMAATCAFAPVANADAVSPTQETIQSTGRHFMVYYRAWRDVTMKGVNTDLPDDNWISMYDIPYGVDVVNIFSYVPSGQEEQAQPFYDKLKSDYAPYLHSRGIKLVRGIDYTGVAVNGFRTFMKEQNKTESEATEADYDAYAKQVIDKYMISVGLDGLDIDMQAHPNDADVKISDNVIRALSKHIGPKSAKPDTTMFLYDTNGSYLNPFKNVAECFDYVAYQQYGSSSDRTARAAADYQPYIGNEFVPGLTFPEEGDMNNRWYDATEPYEESHFYQVASYVREHNLGGMFVYALDRDGRNYDEDLRRIVPSNLLWTKTAIAESEGMALDTAKTAANHYLDRMSLRQVIDDNAASADKARDMVGKAANLYETNKAVLGGDYGEGFSNTYDPTLEAGLLGIDISVLQQQIDKSSEIIGADTAESDAKTALRMARDAAIDGLTGKIYTADQVSAWSQALKAALDATVPVPTPDSTDQNGNRDKVTNHKVQGQPKQLSATGISTDIIVAVGVTLAIAGVALSLSRKLS
# Experiments:
# Assay in all cases: glycan array binding signal (z-score within array); higher = stronger binding
# Conditions in all cases: glycan notation: IUPAC condensed, linker removed
# [1] = molecular target: GalNAc(b1-3)GlcNAc
# In short: (§1)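 Columns mapping to the same glycan were averaged after glycan names were converted to IUPAC-condensed notation. The data come from 3228 arrays in the Consortium for Functional Glycomics database, limited to those with an available protein sequence. Binding is reported as a within-array Z-score averaged across arrays of one protein sequence and across linkers.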
# [2] = molecular target: Glc(a1-4)Glc(a1-4)Glc(a1-4)Glc
# In short: as §1
# [3] = molecular target: Glc(b1-6)Glc
# In short: as §1
# [4] = molecular target: GlcNAc(b1-2)Man(a1-3)[GlcNAc(b1-2)Man(a1-6)]Man(b1-4)GlcNAc(b1-4)GlcNAc
# In short: as §1
# [5] = molecular target: GlcNAc(b1-2)[GlcNAc(b1-4)]Man(a1-3)[GlcNAc(b1-4)][GlcNAc(b1-2)[GlcNAc(b1-6)]Man(a1-6)]Man(b1-4)GlcNAc(b1-4)GlcNAc
# In short: as §1
# [6] = molecular target: GlcNAc(b1-3)Gal(b1-4)GlcNAc(b1-3)Gal(b1-4)GlcNAc(b1-3)GalNAc
# In short: as §1
# [7] = molecular target: GlcNAc(b1-6)GalNAc
# In short: as §1
# [8] = molecular target: Man(a1-2)Man(a1-2)Man(a1-6)[Man(a1-3)]Man
# In short: as §1
# [9] = molecular target: Man(a1-2)Man(a1-3)[Man(a1-6)]Man(a1-6)[Man(a1-2)Man(a1-3)]Man(b1-4)GlcNAc(b1-4)GlcNAc
# In short: as §1
# [10] = molecular target: Man(a1-3)[Man(a1-6)]Man
# In short: as §1
# [11] = molecular target: Man(a1-3)[Man(a1-6)]Man(a1-6)[Man(a1-3)]Man
# In short: as §1
# [12] = molecular target: Man(a1-3)[Man(a1-6)]Man(b1-4)GlcNAc(b1-4)GlcNAc
# In short: as §1
# [13] = molecular target: Man(a1-3)[Man(a1-6)]Man(b1-4)GlcNAc(b1-4)[Fuc(a1-6)]GlcNAc
# In short: as §1
# [14] = molecular target: Man(b1-4)GlcNAc
# In short: as §1
# [15] = molecular target: MurNAc(b1-4)GlcNAc
# In short: as §1
# [16] = molecular target: Neu5Ac(a2-3)Gal(b1-3)GalNAc6S
# In short: as §1
# [17] = molecular target: Neu5Ac(a2-3)Gal(b1-3)[Fuc(a1-4)]GlcNAc(b1-3)Gal(b1-4)[Fuc(a1-3)]GlcNAc
# In short: as §1
# [18] = molecular target: Neu5Ac(a2-3)Gal(b1-4)GlcNAc(b1-2)Man(a1-3)[GlcNAc(b1-4)][Neu5Ac(a2-3)Gal(b1-4)GlcNAc(b1-2)Man(a1-6)]Man(b1-4)GlcNAc(b1-4)GlcNAc
# In short: as §1
# [19] = molecular target: Neu5Ac(a2-3)Gal(b1-4)GlcNAc(b1-3)Gal
# In short: as §1
# [20] = molecular target: Neu5Ac(a2-3)Gal(b1-4)GlcNAc(b1-3)Gal(b1-4)GlcNAc(b1-3)Gal(b1-4)GlcNAc
# In short: as §1
# [21] = molecular target: Neu5Ac(a2-3)Gal(b1-4)GlcNAc(b1-3)Gal(b1-4)GlcNAc(b1-3)Gal(b1-4)GlcNAc(b1-2)Man(a1-3)[Neu5Ac(a2-3)Gal(b1-4)GlcNAc(b1-3)Gal(b1-4)GlcNAc(b1-3)Gal(b1-4)GlcNAc(b1-2)Man(a1-6)]GalNAc
# In short: as §1
# [22] = molecular target: Neu5Ac(a2-3)Gal(b1-4)GlcNAc(b1-3)Gal(b1-4)[Fuc(a1-3)]GlcNAc
# In short: as §1
# [23] = molecular target: Neu5Ac(a2-6)Gal(b1-4)GlcNAc(b1-2)Man(a1-3)[Neu5Ac(a2-3)Gal(b1-4)GlcNAc(b1-2)Man(a1-6)]Man(b1-4)GlcNAc(b1-4)GlcNAc
# In short: as §1
# [24] = molecular target: Neu5Ac(a2-6)Gal(b1-4)GlcNAc(b1-2)Man(a1-3)[Neu5Ac(a2-6)Gal(b1-4)GlcNAc(b1-2)Man(a1-6)]Man(b1-4)GlcNAc(b1-4)[Fuc(a1-6)]GlcNAc
# In short: as §1
# [25] = molecular target: Neu5Ac(a2-6)Gal(b1-4)GlcNAc(b1-2)Man(a1-6)Man(b1-4)GlcNAc(b1-4)GlcNAc
# In short: as §1
# [26] = molecular target: Neu5Ac(a2-6)Gal(b1-4)GlcNAc(b1-3)Gal(b1-4)[Fuc(a1-3)]GlcNAc(b1-3)Gal(b1-4)[Fuc(a1-3)]GlcNAc
# In short: as §1
# [27] = molecular target: Neu5Ac(a2-8)Neu5Ac
# In short: as §1
# [28] = molecular target: Neu5Ac(a2-8)Neu5Ac(a2-3)Gal(b1-4)GlcNAc
# In short: as §1
binder,measurement,setting,value
B1,glycan array binding signal (z-score),[1],-0.05
same,glycan array binding signal (z-score),[2],-0.064
same,glycan array binding signal (z-score),[3],-0.029
same,glycan array binding signal (z-score),[4],-0.069
same,glycan array binding signal (z-score),[5],-0.091
same,glycan array binding signal (z-score),[6],-0.065
same,glycan array binding signal (z-score),[7],-0.094
same,glycan array binding signal (z-score),[8],-0.034
same,glycan array binding signal (z-score),[9],-0.083
same,glycan array binding signal (z-score),[10],-0.056
same,glycan array binding signal (z-score),[11],0.323
same,glycan array binding signal (z-score),[12],6.11
same,glycan array binding signal (z-score),[13],22.6
same,glycan array binding signal (z-score),[14],-0.072
same,glycan array binding signal (z-score),[15],-0.087
same,glycan array binding signal (z-score),[16],-0.077
same,glycan array binding signal (z-score),[17],0.065
same,glycan array binding signal (z-score),[18],-0.063
same,glycan array binding signal (z-score),[19],-0.065
same,glycan array binding signal (z-score),[20],-0.05
same,glycan array binding signal (z-score),[21],-0.005
same,glycan array binding signal (z-score),[22],-0.04
same,glycan array binding signal (z-score),[23],0.012
same,glycan array binding signal (z-score),[24],-0.077
same,glycan array binding signal (z-score),[25],-0.076
same,glycan array binding signal (z-score),[26],-0.078
same,glycan array binding signal (z-score),[27],-0.066
same,glycan array binding signal (z-score),[28],-0.079
